Results filed as inconclusive are left out. Activity calls are given as the source filed them. The call rests on the fitted dose curve; in most records, active means well fitted activation curve with a large enough effect in the signal ratio in the repeat runs (not every such curve was filed as active); inconclusive means weak or mixed curves, or effect the other way; inactive means no such curve, though single readings can be large or run the other way; the % refers to the signal ratio.
On the % scale 0 is the no-effect control and ±100 the full control effect.

Chain of Peroxisome proliferator-activated receptor gamma (Homo sapiens) (P37231 whole entry, looked up): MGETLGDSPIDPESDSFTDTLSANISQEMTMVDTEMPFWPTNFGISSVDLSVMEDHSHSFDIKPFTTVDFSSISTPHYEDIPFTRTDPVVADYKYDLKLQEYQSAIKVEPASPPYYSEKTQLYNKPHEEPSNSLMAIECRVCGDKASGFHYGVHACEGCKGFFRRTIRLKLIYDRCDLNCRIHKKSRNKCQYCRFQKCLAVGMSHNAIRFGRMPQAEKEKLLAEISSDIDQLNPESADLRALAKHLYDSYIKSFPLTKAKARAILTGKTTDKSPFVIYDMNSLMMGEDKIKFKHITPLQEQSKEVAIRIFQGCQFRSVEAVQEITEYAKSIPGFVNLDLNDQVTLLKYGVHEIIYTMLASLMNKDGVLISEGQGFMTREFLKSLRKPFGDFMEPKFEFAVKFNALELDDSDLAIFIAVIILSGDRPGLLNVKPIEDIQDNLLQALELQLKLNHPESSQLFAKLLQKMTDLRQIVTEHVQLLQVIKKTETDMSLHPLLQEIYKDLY

The target of this experiment is Peroxisome proliferator-activated receptor gamma (Homo sapiens) (UniProt P37231). Kind of experiment: qHTS assay to identify small molecule agonists of the peroxisome proliferator-activated receptor gamma (PPARg) signaling pathway (AID 743094). Particulars: HEK293H PPARg-UAS-bla, beta-lactamase FRET ratio, 17 h; series mostly up to 57 µM. From the text:
U.S. Tox21 Program National Center for Advancing Translational Sciences [NCATS] NIH Chemical Genomics Center [NCGC] U.S. Environmental Protection Agency [EPA] National Institutes of Environmental Health Sciences [NIEHS] National Toxicology Program [NTP] U.S. Food and Drug Administration [FDA] Tox21 Assay Overview: The peroxisome proliferator-activated receptors (PPARs) are lipid-activated transcription factors of the nuclear receptor superfamily with three distinct subtypes namely PPAR alpha, PPAR delta (also called PPAR beta) and PPAR gamma (PPARg). All these subtypes heterodimerize with Retinoid X receptor (RXR) and these heterodimers regulate transcription of various genes. PPAR-gamma receptor (glitazone receptor) is involved in the regulation of glucose and lipid metabolism. To identify the compounds that activate PPAR-gamma signaling, GeneBLAzer PPAR gamma UAS-bla HEK293H cell line (Invitrogen, Carlsbad, CA, USA) containing a beta-lactamase reporter gene under control of the control of an upstream activator sequence (UAS) stably integrated into HEK293H cells was used to screen Tox21 compound library.
Tox21 Assay Protocol Summary: PPARg-bla cells were dispensed at 3000 cells/6uL/well in 1536-well black wall/clear bottom plates using a Multidrop Combi (Thermo Fisher Scientific, Waltham, MA) dispenser. After the assay plates were incubated at 37C and 5% CO2 for 5 h, 23 nL of compounds dissolved in DMSO, positive controls or DMSO only was transferred to the assay plate by a Pintool station (Kalypsys, San Diego, CA). The assay plates were incubated at 37C for 17 h. After 1 uL of LiveBLAzerTM B/G FRET substrate was added using a Bioraptr Flying Reagent Dispenser (FRD) workstation (Beckman Coulter, Indianapolis, IN, USA), the plates were incubated at room temperature for 1 h, and fluorescence intensity was measured by an Envision plate reader (PerkinElmer, Shelton, CT).
In general terms: In qHTS, concentration-response curves come from the screen itself.
For `CC(C)(C)NCCNC(C)(C)C`, the outcome was inactive.
On to `CCC(C)S` (stereo not given), for which the activation was 4.65% [at 3.17 µM] (inactive).
For the molecule `CC(C)NC(=O)NC(C)C`, the outcome was inactive.
Still for that read-out and setting: the result for `CCN(CC)CCOCCOC(=O)C1(c2ccccc2)CCCC1` reads “inactive”; that for `CC(=O)CC(C)C`, “inactive”.
The same measure, in the same setting: the result for `Cc1cccn2c(=O)c(-c3nnn[nH]3)cnc12` reads “inactive”; that for `CCC(C)C1CCCCC1=O` (stereo not given), “inactive”; that for `COC(=O)C1=C(C)NC(C)=C(C(=O)OC)C1c1ccccc1[N+](=O)[O-]`, “inactive”.
Still for that read-out and setting: the result for `CC/C=C\CC/C=C/CO` reads “inactive”; that for `Nc1ccc(S(=O)(=O)Nc2ccnn2-c2ccccc2)cc1`, “inactive”; that for `NC(=O)c1ccc([N+](=O)[O-])cc1`, “inactive”.
As to `Cn1c(N)c(N=O)c(=O)n(C)c1=O`, the result was inactive.
On the same count and under the same terms, the result for `COC(=O)c1ccc(C)cc1C1=NC(C)(C(C)C)C(=O)N1` (stereo not given) reads “inactive”; that for `CCOc1ccc(C(=O)OCCN(CC)CC)cc1`, “inactive”.
For the molecule `CCc1nccnc1CC`, the outcome was inactive.
Take `COC(=O)CC(C)=O`: the result was inactive.
On the same count and under the same terms, in the case of `CO[C@]12C[C@@H](COC(=O)c3cncc(Br)c3)CN(C)[C@@H]1Cc1cn(C)c3cccc2c13` it was “inactive”; in that of `CC(C)(CC(=O)O)C(=O)O`, “inactive”; in that of `COC(=O)c1c(Cl)c(Cl)c(C(=O)OC)c(Cl)c1Cl`, “inactive”.
Same read-out and setting: the result for `O=c1n(CCO)c(=O)n(CCO)c(=O)n1CCO` reads “inactive”; that for `O=C(O)CCCc1ccccc1`, “inactive”.
With `CCOC(=O)C(=O)OCC`, the result was inactive.
Still for that read-out and setting: in the case of `CC1=CC(C)C(C=O)CC1` (stereo not given) it was “inactive”; in that of `CCOC(C)(C)C`, “inactive”.
Same read-out and setting: in the case of `CC(C)(C)c1ccc(O)c(O)c1` it was “inactive”; in that of `O=Cc1cccc([N+](=O)[O-])c1`, “inactive”.
On the same count and under the same terms, the result for `CC(C)CCCC(C)N` (stereo not given) reads “inactive”.
In the case of `N=C(N)c1ccc(OCCCOc2ccc(C(=N)N)cc2)cc1`, the result was inactive.
The same measure, in the same setting: in the case of `N=c1nc(N2CCCCC2)cc(N)n1O` it was “inactive”; in that of `CN(C(=O)c1c(O)c2ccccc2n(C)c1=O)c1ccccc1`, “inactive”; in that of `O=c1[nH]c(=O)n([C@H]2C[C@H](O)[C@@H](CO)O2)cc1I`, “inactive”.
Consider `O=S(O)CO`, for which the outcome was inactive.
Consider `Cc1c(O)cccc1O`, for which the result was inactive.
Regarding `C=C[Si](OC(=C)C)(OC(=C)C)OC(=C)C`, the result was inactive.
Same read-out and setting: the result for `CC(=O)Nc1ccc(S(N)(=O)=O)cc1` reads “inactive”; that for `O=C(O)CCCl`, “inactive”; that for `C=C1CC[C@H]2C[C@@H]1C2(C)C`, “inactive”.
`NC(=O)COCCN1CCN(C(c2ccccc2)c2ccc(Cl)cc2)CC1` (stereo not given): the outcome was inactive.
Same read-out and setting: in the case of `NC(=O)c1ccc(N)cc1` it was “inactive”; in that of `C[C@H](NC(CCc1ccccc1)C(=O)O)C(=O)N1CCC[C@H]1C(=O)O` (stereo not given in full), “inactive”.
